# PubChem BioAssay (EPA / NIEHS)
# Activity calls are given as the source filed them. How the source made its calls: active means hit-call score of the fitted dose curve at least 0.9, where 1 is the maximum; inactive means score below 0.9.
# Assay: ATG_TGFb_CIS: Attagene CIS-FACTORIAL HepG2 Assay for human Transforming Growth Factor (TGF) (AID 2282967)
# Conditions: HepG2 Attagene CIS TGFb reporter, mRNA transcription; actives raise or lower the signal
# Protocol: ATG_CIS is a cell-based, multiplexed-readout assay that uses HepG2, a human liver cell line, with measurements taken at 24 hours after chemical dosing in a 24-well plate.ATG_TGFb_CIS is one of 52 assay component(s) measured or calculated from the ATG_CIS assay. It is designed to make measurements of mRNA induction, a form of inducible reporter, as detected with fluorescence intensity signals by Reverse transcription polymerase chain reaction (RT-PCR) and Capillary electrophoresis technology.Data from the assay component ATG_TGFb_CIS was analyzed into 1 assay endpoint. This assay endpoint, ATG_TGFb_CIS, was analyzed with bidirectional fitting relative to DMSO as the negative control and baseline of activity. Using a type of inducible reporter, measures of mRNA for gain or loss-of-signal activity can be used to understand the reporter gene at the transcription factor-level as they relate to the gene TGFB1. Furthermore, this assay endpoint can be referred to as a primary readout, because this assay has produced multiple assay endpoints where this one serves a reporter gene function. To generalize the intended target to other relatable targets, this assay endpoint is annotated to the growth factor intended target family, where the subfamily is transforming growth factor beta.
# Human liver HepG2 cells are transiently transfected with multiple reporter transcription units (MRTUs) in 6-well plates using FuGene 6 reagent (Roche; 3 ml FuGene/1 mg DNA). The MRTU constructs are regulated by a cis-regulating element (promoter). […] A major difference between the CIS and TRANS system is that in CIS activities of endogenous TFs are measured, whereas the TRANS assay evaluates changes in activities of exogenous, chimeric NR-Gal4 proteins. […] At the end of 24 hour incubation, total RNA was isolated using TriZol reagent (Invitrogen). The isolated RNA is then reverse-transcribed using oligo(dT) primer and Mo-MLV reverse transcriptase (Invitrogen) with DNAse I (Ambion) treatment for 30 min. The one-tenth of the produced cDNA was amplified by PCR using Taq DNA polymerase (Invitrogen) and two reporter sequence-specific primers. The PCR products were fluorescently labeled by primer extension with 6-arboxyfluorescein (6-FAM) 5'-labeled reporter sequence-specific primer (2 min at 95 C, 20 s at 68 C and 10 min at 72 C) and these products were digested with 5U of HpaI (New England Biolabs) for 2h at 37 C. The fragments were purified using Qiaquick PCR columns (Qiagen), analyzed on an ABI 3130xL genetic analyzer (Applied Biosystems) with peak positions identified by using a set of X-rhodamine (ROX)-labeled MapMarker1000 molecular weight standards (BioVentures). The raw capillary electrophoresis data was processed using Attagraph software (Attagene).
SMILES,outcome,AC50
O=C1CCCCCCCCCCCCCCCO1,inactive,–
CC=C1CC2C=CC1C2 (stereo not given),inactive,–
CC(C)(Oc1ccc(C2CC2(Cl)Cl)cc1)C(=O)O (stereo not given),inactive,–
[Cl][Nd]([Cl])[Cl],inactive,–
CCCCCCCCCCOS(=O)(=O)O,inactive,–
COc1c2ccoc2cc2oc(=O)ccc12,inactive,–
CCOC(=O)CC,inactive,–
CC(CC=O)CCCC(C)(C)O (stereo not given),inactive,–
CCCCOCCOC(=O)COc1nc(Cl)c(Cl)cc1Cl,inactive,–
CCc1c(C(=O)O)c(=O)cnn1-c1ccc(Cl)cc1,inactive,–
CCOC(=O)c1ccc(N(C)C)cc1,inactive,–
Cc1ccc2c(c1)C(=O)c1ccccc1C2=O,inactive,–
O=C(Oc1ccccc1)c1ccc2ccccc2c1O,–,49 µM (active)
OCCN(CCO)c1ccccc1,inactive,–
CC(C)(c1cc(Br)c(OCCO)c(Br)c1)c1cc(Br)c(OCCO)c(Br)c1,inactive,–
COC(=O)c1ccccc1OC,inactive,–
CCCCCC/C=C\CCCCCCCC(=O)O,inactive,–
CC(=O)Oc1ccc(C)cc1,inactive,–
OCCCS,inactive,–
CCCCCCCCCCCCCOP(=O)(O)O,inactive,–

SMILES,outcome,AC50
Oc1ccc(Cl)cc1Cc1cc(Cl)ccc1O,–,11.1 µM (active)
C=C[Si](C)(C)O[Si](C)(C)C=C,inactive,–
c1ccc2c(c1)ccc1cc3c(ccc4ccccc43)cc12,inactive,–
CCOC(F)(F)C(F)(F)C(F)(F)C(F)(F)F,inactive,–
CC(C)CCCC(C)CC=O (stereo not given),inactive,–
C/C=C\C/C=C/CCCCCCCCOC(C)=O,inactive,–
O=CC1CC1,inactive,–
C=CC(C)(CCC=C(C)C)OC(=O)C(C)C (stereo not given),inactive,–
CC(=O)[C@H]1[C@H](C#N)C[C@H]2[C@@H]3CC=C4C[C@@H](O)CC[C@]4(C)[C@H]3CC[C@@]21C,inactive,–
COc1ccc(-c2coc3cc(O)ccc3c2=O)cc1,inactive,–
O=C(c1ccccc1)c1ccc(O)c(O)c1O,inactive,–
Cc1cc(C)c(C)c(O)c1,inactive,–
COC(=O)c1ccc2cc(C(=O)OC)ccc2c1,inactive,–
CC(CC=O)c1ccccc1 (stereo not given),inactive,–
CCc1ccc2c(c1)C(=O)c1ccccc1C2=O,inactive,–
O=[N+]([O-])c1ccc(CO)cc1,inactive,–
O=Nc1ccc(O)cc1,inactive,–
CC(=O)c1ccc[nH]1,inactive,–
CC(C)=CCC/C(C)=C\C#N,inactive,–
CC(C)=CCCC(C)C=O (stereo not given),inactive,–
